ROMK primary: human ROMK K+ channel modulation, primary screen; P48048; Tet-inducible ROMK, thallium flux fluorescence; actives lie on both sides; B-score at 10 µM; 130,000 compounds, 2% hits; AID 1918;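 active = signal ratio slope over the read window, or its plate-corrected B-score, at least 3 SD from the plate mean, either direction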;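 note: B-score of the F/F0 ratio slope over 7 to 12 s after thallium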
Target sequence (P48048 whole entry, looked up): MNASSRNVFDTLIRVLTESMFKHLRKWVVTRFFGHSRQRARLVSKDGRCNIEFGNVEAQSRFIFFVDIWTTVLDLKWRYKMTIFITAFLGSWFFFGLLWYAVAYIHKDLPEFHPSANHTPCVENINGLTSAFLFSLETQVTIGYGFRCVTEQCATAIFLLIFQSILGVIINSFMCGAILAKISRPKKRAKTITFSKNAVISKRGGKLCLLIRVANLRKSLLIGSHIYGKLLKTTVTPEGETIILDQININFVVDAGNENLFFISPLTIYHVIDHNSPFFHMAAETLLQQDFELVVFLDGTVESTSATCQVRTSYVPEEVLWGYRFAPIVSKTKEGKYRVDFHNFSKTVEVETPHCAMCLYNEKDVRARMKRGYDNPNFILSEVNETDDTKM
Insulin prom inh: TRM-6 insulin promoter activity inhibition | TRM-6 cells (human fetal islet line), insulin promoter-eGFP reporter, imaging; reporter expression induced with tamoxifen | inhibition, % at 2 µM | 130,000 compounds, 0.9% hits | AID 1273;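 active = inhibition above the mean plus 3 SD, with well images judged a real hit on visual review, cut at about 60% in these data, passing the limit was not always enough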
Lmaj promast: inhibitors of Leishmania major promastigote growth | Leishmania major promastigotes, resazurin fluorescence viability | inhibition, % at 10 µM | 200,000 compounds, 9% hits | AID 1063; in the data active = inhibition above about 50%;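 note: promastigotes grown with compound for 44 hours at 28 °C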
Ins promoter up: MIN6 insulin promoter up-regulation; MIN6 insulin promoter-GFP reporter, high-content imaging; active compounds read high; AID 1625; z-score at 5 µM; 190,000 compounds, 0.3% hits;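 active = z-score above 3 at 5 µM with at least 500 cells counted in the well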
KCC2 mod: modulates chloride dependent transport by human KCC2; B-score of Tl+ flux slope (higher = more flux/activation; lower = inhibition) at 10 µM; AID 1456; Q9H2X9; KCC2 cells, thallium flux FluoZin-2 fluorescence; 190,000 compounds, 2.2% hits;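 active = thallium flux slope and its plate-corrected score both differing from the plate sample mean at a set confidence after two filtering rounds, in either direction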;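 note: slope of fluorescence scaled to starting intensity during 10 to 20 s after thallium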
WT yeast gro inh: growth inhibition of WT yeast, mitochondrial fusion screen. AID 1362. inhibition, % at 10 µM. mitochondrial fusion phenotypic screen, WT strain. 190,000 compounds, 2.1% hits; in the data active = inhibition above about 58%; tested in S. cerevisiae
Starred values were filed as active, the others as inactive; ? = inconclusive; nt = no result shown. Sampled rows, rich in hits. Any-hit rate of the full collection: about 12%.

SMILES | ROMK primary | Insulin prom inh | Lmaj promast | Ins promoter up | KCC2 mod | WT yeast gro inh
O=C1C(Cl)=C(N2CCC(C(=O)O)CC2)C(=O)c2ccccc21 | nt | nt | nt | -0.86 | -1.2 | nt
COc1ccccc1NC(=O)Cc1noc(CSc2nnc(N)s2)n1 | nt | -31 | -1 | 0.34 | nt | -5
CCOC(=O)N1CCN(C(=O)Nc2ccccc2)CC1 | 0.33 | nt | -6 | -0.3 | 0.87 | -30
CN(Cc1cn(C)c2ccccc12)C(=S)Nc1cc(F)cc(F)c1 | 0.25 | 8 | 74* | 0.07 | -0.92 | 22
CNC(=S)N1CCN(C(c2ccccc2)c2ccccc2)CC1 | 0.31 | nt | 2 | -0.07 | -1.4 | 70*
CC(C)CC(NC(=O)C1CCC(C)CC1)C(=O)Nc1ccccn1 (stereo not given) | nt | -51 | 34 | 0.17 | -1.3 | 15
Cc1cc(C)nc(SCC(=O)Nc2nc(-c3ccccc3)c(-c3ccccc3)o2)n1 | nt | nt | -7 | 0.81 | -1.4 | 54
O=C(CCN1C(=O)c2ccccc2C1=O)N(CCO)Cc1ccccc1 | nt | 5 | -2 | 0.93 | 0.014 | -9
CC(C)(C)C(=O)Nc1ccnc(-c2cccnc2)n1 | nt | 27 | -4 | nt | 1.7 | 73*
O=C(NN=C(Cc1ccccc1)Cc1ccccc1)c1ccc(F)cc1 | -1.3 | -17 | -6 | 0.35 | 7.7* | 4
COc1ccc(C(C(=O)NC(C)(C)C)N(Cc2ccccc2)C(=O)CCC(=O)Nc2cc(C)on2)cc1 (stereo not given) | -0.49 | -20 | 95* | -0.97 | -0.8 | 1
CCCOc1ccc(C(=O)NNC(=S)NC(=O)CC)cc1 | 0.85 | 17 | 95* | -0.16 | 6.9* | 88
COc1coc(C(O)CN)cc1=O (stereo not given) | 1.9 | 13 | 1 | -0.14 | 0.13 | -6
O=C(/C=C/c1ccc2c(c1)OCO2)Nc1ccc(Cl)cn1 | 0.68 | 73* | -1 | -0.86 | -1.6 | 16
O=C(N/C(=C/C=C/c1ccccc1)C(=O)N1CCCCC1)c1ccc([N+](=O)[O-])cc1 | nt | -7 | 61* | -0.96 | -0.042 | 13
N=c1c2c(ncn1Cc1ccco1)Oc1ccc3ccccc3c1C2c1ccccc1 (stereo not given) | -0.76 | nt | 96* | 0.26 | 0.84 | 66*
Cc1ccc(O)c(N=Cc2ccc(C)s2)c1 | nt | 0 | -2 | -0.33 | 0.72 | 20
CCCCCCc1nc2ccccc2c(=O)n1NC(=O)c1c(O)c2c(n(CC(C)C)c1=O)CCCC2 | nt | -11 | 54* | ? | 2.9 | 21
COc1cccc(Oc2cn[nH]c2-c2ccc(OC)cc2O)c1 | 0.85 | 0 | 32 | nt | nt | 26
COc1cccc(-n2cc(CN(C)Cc3nc(Cc4cccc(F)c4)no3)cn2)c1 | -0.83 | nt | -4 | 0.59 | -0.87 | 34
CCOc1ccc(CNC2CCCc3ccccc32)cc1 (stereo not given) | -0.37 | nt | 70* | -0.83 | 0.94 | -4
Cc1nc2ccc(S(=O)(=O)Nc3ccccc3C)cc2s1 | 0.97 | -23 | 18 | nt | 0.21 | 0
CC1(C)C2CCC1(C)C(OC(=O)CNc1ccccc1)C2 (stereo not given) | 0.41 | nt | nt | 0.51 | 0.29 | nt
CC(=O)c1ccc(NS(=O)(=O)Cc2ccc(Cl)cc2)cc1 | nt | 14 | -7 | 0.2 | -0.27 | 20
[O-]/C(=C(\C(=S)Nc1ccc(SC(F)F)cc1)[n+]1ccccc1)c1ccc(Cl)cc1Cl | 1.2 | -26 | 84* | -1 | -1.5 | 6
SMILES | ROMK primary | Insulin prom inh | Lmaj promast | Ins promoter up | KCC2 mod | WT yeast gro inh
Cn1c(O)c(N=NC(=N)N)c2ccccc21 | nt | nt | nt | 0.85 | -0.01 | nt
Cc1ccccc1NC(=S)N(CCc1c(C)[nH]c2ccc(F)cc12)Cc1ccncc1 | 0.78 | -73 | 98* | -0.36 | 0.3 | -16
Cc1ccc2[nH]c(C(=O)O)c(NC(=O)[C@@H]3C[C@@H]3c3ccccc3)c2c1 | nt | nt | nt | 0.11 | 0.76 | nt
c1ccc(C(CN2CCOCC2)c2ccccc2)cc1 | -0.41 | nt | -2 | -0.3 | nt | 8
CCc1ccc(NC(=O)c2cnc(N3CCN(c4ccccn4)CC3)c3ccccc23)cc1 | 0.26 | 24 | 82* | nt | -1.4 | 23
CN1C(=O)C2(c3ccccc31)N(C)CC(c1ccccn1)C21SC(=S)N(Cc2ccco2)C1=O (stereo not given) | nt | 0 | 100* | -0.62 | nt | 9
c1ccc(-c2nc3ccccn3c2NC2CCCC2)nc1 | -0.031 | -23 | 100* | nt | -1.1 | 68*
